Source: PubChem (National Center for Advancing Translational Sciences (NCATS))
This is a sample that favours compounds with a hit; in the whole collection about 21% have one here.
Pf growth 96h – inhibits malaria parasite growth, 96 h. Potency, µM (top dose mostly 28.7 µM), for the others: top-dose activity change, negative = inhibition, usual class: inhibitors. hit rate 6.9% among 320,000. AID 504834. P. falciparum luciferase reporter growth, 96 h; active = well fitted inhibition curve with a large enough effect; inconclusive = small, poorly fitted or top-dose-only effect, or another doubt; inactive = no such curve, though single readings can be large or run the other way; also: potency is read from the fitted curve at half-maximal effect; % is scaled to controls: 0 for no effect and ±100 for the full control effect
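Erythrocytes infected with luciferase-expressing P. falciparum were dispensed at 2% hematocrit and 0.05% parasitemia (final), then incubated with compounds 96 hours at 37 C in 5% CO2. Luminescence after detection reagent addition reported growth.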
CHX counter – counter-screen for Shiga toxin inhibitors: cycloheximide protein synthesis inhibition. max response, %. hit rate 12% among 300,000. AID 2314. cell reporter, cycloheximide protein synthesis inhibition counterscreen; in the data active = max response mostly above about 13%, no sharp cut-off; inactive = mostly below about 14%; also: read at 38.3 µM for the half of the compounds with a filed dose; 0% is about no effect
Pf growth 48h – inhibits P. falciparum growth in the first generation, 48 h. Potency, µM (highest dose often 28.7 µM), for the others: at the top dose activity change, negative = inhibition, most hits filed as inhibitors. AID 504832. hit rate 5.9% among 310,000. P. falciparum luciferase growth in erythrocytes, 48 h; active = well fitted inhibition curve with a large enough effect; inconclusive = small, poorly fitted or top-dose-only effect, or another doubt; inactive = no such curve, though single readings can be large or run the other way; also: potency is read from the fitted curve at half-maximal effect; % is scaled to controls: 0 for no effect and ±100 for the full control effect
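Firefly luciferase activity from engineered P. falciparum reports growth; inhibitors lower the luminescent signal. Cultures contained 2% hematocrit erythrocytes at 0.1% final parasitemia.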
Shiga toxin inh – blocks Shiga toxin action in Vero cells; Vero cells, Shiga toxin protein synthesis inhibition reporter; inhibition, % at 38.7 µM; hit rate 9.2% among 290,000; AID 2315; in the data active = inhibition mostly above about 28%, no sharp cut-off; inactive = mostly below about 43%; also: 0% is about no effect
SARS PLpro yeast – inhibitors of SARS-CoV papain-like protease in yeast. S. cerevisiae expressing SARS-CoV PLpro, growth rescue. Potency, µM (series often up to 32.9 µM), for inactives: at the top dose activity, positive = growth rescue, hits mostly activators. hit rate 0.19% among 330,000; also: potency is read from the fitted curve at half-maximal effect; 0% is about no effect; nearly all actives have a fitted effect of over 55% in size
NS1 function inh – blocks influenza NS1 protein function. hit rate 0.4% among 270,000. Potency, µM (top dose mostly 46.1 µM), for inactives: at the top dose activity, positive = more growth; also: potency is read from the fitted curve at half-maximal effect; actives are rising curves; nearly all actives have a fitted effect of over 50% in size
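A cell-based growth assay was used: compounds that relieve NS1-induced slow growth of budding yeast raise OD600. Assay medium was yeast nitrogen base with ammonium sulphate and -URA supplement, pH 6.0, with 2% galactose.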
* marks the source's active call; other numbers are inactive results; i = inactive; ? = inconclusive; . = not tested or not shown; [ ] = remark or other dose. Unless noted, calls follow the shape of the full dose curve.

SMILES	Pf growth 96h	CHX counter	Pf growth 48h	Shiga toxin inh	SARS PLpro yeast	NS1 function inh
COc1cccc(OCCCOc2ccccc2C(C)C)c1	-7.9%	-2.7	?	-19.6	-5.0%	7.2%
CS(=O)(=O)Nc1ccccc1C(=O)Nc1ccc2c(c1)OCCO2	52.5%	15.2*	32.9%	46.3	-3.4%	-9.2%
CCOC(=O)N1CCN(C(=O)C2CCN(S(=O)(=O)c3cc(Cl)ccc3Cl)CC2)CC1	28.7%	-3.9	7.38µM*	-20.1	-5.8%	-47.0%
COc1cccc(C2C(C#N)=C(N)OC(C(C)(C)C)=C2C#N)c1 (stereo not drawn)	?	-3.7	-10.6%	15.1	-6.8%	-12.8%
COc1ccc(CNC(=O)c2c(C)oc3c2C(=O)c2ccccc2C3=O)cc1	3.29µM*	-1.1	?	-10.1	-26.7%	-16.2%
COC(=O)c1ccc(CN2C(=O)NC(Cc3c[nH]c4ccccc34)C2=O)cc1 (stereo not drawn)	9.4%	37.0*	-0.9%	118.1*	-0.4%	1.7%
COC(=O)C(C)Sc1nc2ccsc2c(=O)n1Cc1ccccc1 (stereo not drawn)	-23.6%	7.8	-37.8%	20.4	-1.0%	-12.1%
N#CC1=C(N)N(c2ccc(Br)cc2)C2=C(C(=O)CCC2)C1c1cccnc1 (stereo not drawn)	2.3%	6.1	?	-1.0	1.8%	-2.0%
O=C(COc1ccc2c(-c3ccccc3)cc(=O)oc2c1)NCCCn1ccnc1	-13.1%	1.3	?	3.2	5.4%	-12.3%
CCCc1cc(=O)[nH]c(SCC(=O)NC(=O)c2ccccc2)n1	0.415µM*	-6.7	13.6%	-19.3	7.9%	-8.7%
O=S(=O)(/N=C(/c1ccccc1)N1CCOCC1)c1ccc(Br)cc1	28.7%	8.8	-6.7%	-28.8	4.5%	-12.0%
O=C(Nc1nccs1)c1ccc(-c2ccc(F)cc2)o1	0.0%	40.9*	47.8%	94.8*	-1.1%	0.5%
CC(C)CC(=O)Nc1ccc(S(=O)(=O)N2CCCC2)cc1	?	-0.6	-1.6%	-5.9	-1.3%	4.1%
CN(C)CC(=O)c1c(N)n(Cc2ccccc2)c(=O)n(C)c1=O	6.6%	-2.4	2.6%	20.0	0.1%	.
COCC(=O)Nc1nnc(-c2cccs2)s1	-2.0%[5.75 µM]	35.4	37.4%	50.0	-0.3%	-53.6%
CCCCN([C@H](CO)C(C)C)S(=O)(=O)c1ccccc1Br	.	.	.	.	11.2%	.
N#Cc1ccccc1S(=O)(=O)N1CCN(C(=O)C2CCCC2)CC1	1.5%	7.9	-21.3%	-1.7	1.3%	4.9%
COc1ccc(/C=N/NC(=O)CCSc2nc3ccccc3s2)cc1OC	?	-0.5	-21.6%	3.2	-1.6%	-5.6%
COc1cc(SC)ccc1C(=O)N(C)Cc1ccccc1	20.7%	21.7*	7.2%	28.4	-0.3%	-35.7%
O=S(=O)(NC1CCCC1)c1cccc(-c2nnc(-c3ccccc3)o2)c1	?	30.5*	.	7.4	1.1%	8.3%
COc1ccc2cc(C(=O)N3CCN(C)CC3)[nH]c2c1	228.9%	32.6*	166.5%	86.1*	-1.8%	0.9%
O=C(O)c1ccc(Nc2nc(-c3ccc([N+](=O)[O-])cc3)nc3ccccc23)cc1	0.0%	-4.1	?	-5.8	1.9%	3.9%
CCCOc1ccc([C@@H]2C3CN(C(=O)OCC)CC=C3C(C#N)=C(N)C2(C#N)C#N)cc1OC (stereo partly drawn)	.	3.1	5.86µM*	-2.5	-5.4%	-38.6%
O=C(c1ccc(COc2ccccc2)o1)N1CCN(S(=O)(=O)c2ccccc2Cl)CC1	?	.	13.1µM*	.	-16.2%	.
COc1ccc(NC(=O)c2ccc(S(=O)(=O)C(F)F)cc2)c(OC)c1	17.5%	3.3	11.8%	-8.1	-2.6%	-0.3%
SMILES	Pf growth 96h	CHX counter	Pf growth 48h	Shiga toxin inh	SARS PLpro yeast	NS1 function inh
COc1ccc(-c2nc(N/N=C(\C)c3ccc(O)cc3)c3ccccc3n2)cc1	-98.0%	29.0*	?	71.5*	0.2%	23.6%
CN(c1ccc(C(=O)N/N=C/c2cccc([N+](=O)[O-])c2)cc1)S(=O)(=O)c1ccccc1	?	-3.2	6.57µM*	-3.5	-2.9%	-0.3%
COc1ccc(Cn2c(-c3ccc(OC)cc3)nc3ccccc32)cc1	21.4%	7.4	?	11.9	-32.1%	-4.9%
CC(O)c1nc2ccccc2n1CC(=O)Nc1ccc2c(c1)OCCO2 (stereo not drawn)	28.2%	26.5*	50.8%	27.3	2.0%	.
Cc1cc(C)n(C(=O)CN2C(=O)COc3ccccc32)n1	?	13.5	32.3%	13.0	-3.7%	-4.4%
COc1ccc(-c2csc(NC(=O)Cc3ccccc3F)n2)c(OC)c1	?	14.3*	?	38.2	-5.0%	-3.1%
